Assay results: PubChem BioAssay
For some assays here: Measured potencies and affinities stand elsewhere. The source made the active and inactive calls. Unless noted, no rule for the calls is given here.

Experiments:
[1] = antimalarial activity against Dd2 strain (AID 2302;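 active = growth inhibition above 50% at the single 2 µM test dose, taken to imply half-maximal potency below 2 µM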;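 also: 0% = DMSO untreated growth and 100% = chloroquine plus artemisinin killed control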); settings: P. falciparum Dd2 in RBCs, LDH growth readout, 72 h; at 2 µM; stronger effect = higher value
[2] = human hepatoma cell viability loss – ATP luminescence, cytotoxicity control for P. falciparum antimalarial project, primary screen (AID 2303;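 active = inhibition above 50%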;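 also: 0% = DMSO wells and 100% = digitonin-killed cells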); settings: HepG2 viability, 24-48 h, at 10 µM, stronger effect = higher value
[3] = molecular target: L-lactate dehydrogenase (Plasmodium falciparum (isolate CDC / Honduras)) (UniProt Q27743); test: PfLDH activity inhibition – cell lysate, 3D7 strain, counter-screen for P. falciparum growth inhibition project (AID 2304);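 also: 0% = vehicle and 100% = reference inhibitor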; settings: P. falciparum 3D7 crude extract, LDH APAD/NBT absorbance; at 2 µM; stronger effect = higher value
[4] = inhibition of 3D7 malaria parasite growth – strain 3D7 (AID 2306);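 also: 0% = DMSO wells and 100% = chloroquine plus artemisinin control wells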; settings: P. falciparum 3D7 erythrocytic growth, LDH absorbance, 72 h; at 2 µM; stronger effect = higher value
[5] = molecular target: Calcium-dependent protein kinase 1 (Plasmodium falciparum (isolate 3D7)) (UniProt P62344); test: PfCDPK1 kinase inhibitors, biochemical, TCAMS library (AID 1159585; cut-off not given, nearly all actives have IC50 up to about 0.98 µM;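 also: inhibitors leave more ATP so luminescence rises with inhibition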); settings: recombinant PfCDPK1, Kinase-Glo ATP depletion luminescence
[6] = molecular target: Plasmodium falciparum protein kinase 6 (PK6, PF3D7_1337100) (UniProt Q8IDW1); test: PfPK6 kinase inhibitors, biochemical, TCAMS library (AID 1159586); settings: recombinant PfPK6, Kinase-Glo ATP depletion luminescence
[7] = molecular target: Protein kinase 7 (PK7), Plasmodium falciparum 3D7 (PF3D7_0213400) (UniProt Q7YTF7); test: inhibition of Plasmodium PK7 catalytic activity – biochemical, TCAMS antimalarial set, Kinase-Glo luminescence (AID 1159587); settings: recombinant PfPK7, Kinase-Glo ATP depletion luminescence
[8] = molecular target: Calcium-dependent protein kinase 4 (Plasmodium falciparum (isolate 3D7)) (UniProt Q8IBS5); test: PfCDPK4 kinase inhibitors, biochemical, TCAMS library (AID 1159588; cut-off not given, nearly all actives have IC50 up to about 0.91 µM); settings: recombinant PfCDPK4, Kinase-Glo ATP depletion luminescence
Sequence of Calcium-dependent protein kinase 4 (Plasmodium falciparum (isolate 3D7)) (Q8IBS5 whole entry, looked up): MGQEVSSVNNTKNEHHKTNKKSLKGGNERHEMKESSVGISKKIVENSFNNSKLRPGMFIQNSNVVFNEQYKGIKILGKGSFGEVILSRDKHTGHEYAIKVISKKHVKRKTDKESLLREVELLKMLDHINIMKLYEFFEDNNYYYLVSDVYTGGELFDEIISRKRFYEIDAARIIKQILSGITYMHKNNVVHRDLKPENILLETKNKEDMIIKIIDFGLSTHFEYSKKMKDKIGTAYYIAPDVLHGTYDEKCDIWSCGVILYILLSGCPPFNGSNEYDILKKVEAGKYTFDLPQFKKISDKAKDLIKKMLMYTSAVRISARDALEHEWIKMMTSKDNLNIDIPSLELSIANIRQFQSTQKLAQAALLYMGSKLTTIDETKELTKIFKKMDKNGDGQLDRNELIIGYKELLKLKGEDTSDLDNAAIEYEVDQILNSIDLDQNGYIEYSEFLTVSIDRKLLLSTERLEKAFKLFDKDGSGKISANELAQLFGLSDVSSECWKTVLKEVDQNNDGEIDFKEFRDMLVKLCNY

Sequence of Plasmodium falciparum protein kinase 6 (PK6, PF3D7_1337100) (Q8IDW1 1-305): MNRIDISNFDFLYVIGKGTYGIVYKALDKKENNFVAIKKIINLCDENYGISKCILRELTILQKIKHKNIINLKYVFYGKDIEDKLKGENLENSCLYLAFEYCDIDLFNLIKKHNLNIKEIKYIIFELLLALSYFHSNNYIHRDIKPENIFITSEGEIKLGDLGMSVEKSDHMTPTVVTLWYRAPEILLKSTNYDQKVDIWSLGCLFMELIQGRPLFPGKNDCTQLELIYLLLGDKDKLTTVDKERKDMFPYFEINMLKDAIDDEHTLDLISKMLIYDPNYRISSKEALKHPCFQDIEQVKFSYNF
Sequence of L-lactate dehydrogenase (Plasmodium falciparum (isolate CDC / Honduras)) (Q27743 whole entry, looked up): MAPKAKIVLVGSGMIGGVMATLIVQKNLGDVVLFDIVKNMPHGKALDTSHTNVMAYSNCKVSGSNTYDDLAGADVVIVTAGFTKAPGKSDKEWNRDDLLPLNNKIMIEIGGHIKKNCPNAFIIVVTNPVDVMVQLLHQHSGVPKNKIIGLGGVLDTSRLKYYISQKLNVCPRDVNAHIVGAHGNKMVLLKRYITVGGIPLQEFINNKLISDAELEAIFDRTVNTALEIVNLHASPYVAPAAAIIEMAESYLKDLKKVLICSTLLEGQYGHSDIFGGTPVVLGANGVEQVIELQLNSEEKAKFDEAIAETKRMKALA
Sequence of Calcium-dependent protein kinase 1 (Plasmodium falciparum (isolate 3D7)) (P62344 whole entry, looked up): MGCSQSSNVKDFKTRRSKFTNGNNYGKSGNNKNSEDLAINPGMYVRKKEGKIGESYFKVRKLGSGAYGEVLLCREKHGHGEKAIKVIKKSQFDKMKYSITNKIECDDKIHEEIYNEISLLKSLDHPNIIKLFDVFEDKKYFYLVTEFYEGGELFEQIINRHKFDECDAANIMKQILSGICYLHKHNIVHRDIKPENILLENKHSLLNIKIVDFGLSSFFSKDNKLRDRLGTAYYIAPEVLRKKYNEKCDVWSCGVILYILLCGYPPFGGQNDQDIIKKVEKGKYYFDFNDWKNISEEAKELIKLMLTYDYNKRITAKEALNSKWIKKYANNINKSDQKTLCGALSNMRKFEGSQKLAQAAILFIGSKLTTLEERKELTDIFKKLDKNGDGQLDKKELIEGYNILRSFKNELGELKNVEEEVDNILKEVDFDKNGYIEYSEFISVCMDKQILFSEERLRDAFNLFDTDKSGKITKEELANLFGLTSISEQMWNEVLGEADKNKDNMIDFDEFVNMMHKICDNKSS
Sequence of Protein kinase 7 (PK7), Plasmodium falciparum 3D7 (PF3D7_0213400) (Q7YTF7 1-343): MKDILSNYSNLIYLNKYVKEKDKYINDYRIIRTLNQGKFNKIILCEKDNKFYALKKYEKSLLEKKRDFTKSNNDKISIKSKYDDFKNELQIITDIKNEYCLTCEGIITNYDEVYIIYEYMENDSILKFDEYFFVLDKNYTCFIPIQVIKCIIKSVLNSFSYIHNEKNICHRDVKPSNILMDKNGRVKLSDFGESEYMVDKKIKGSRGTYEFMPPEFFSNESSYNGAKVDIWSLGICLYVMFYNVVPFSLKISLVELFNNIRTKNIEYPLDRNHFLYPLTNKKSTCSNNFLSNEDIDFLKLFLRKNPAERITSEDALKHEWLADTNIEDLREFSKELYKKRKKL

CCC[C@@H]([C@@H](CC1CCC(C)CC1)C(=O)N[C@@H](CCCCNC(=O)c1ccccn1)C(=O)Nc1nccs1)N(O)C=O (stereo not given in full)
active: growth inhibition [1] 79% | growth inhibition [4] 101%
inactive: inhibition [2] 25% | inhibition [3] -1% | outcome [5] | outcome [6] | outcome [7] | outcome [8]

COc1cc2c(c(Cl)c1OC)CCN(C(=O)C(F)(F)F)CC2c1ccccc1 (stereo not given)
inactive: inhibition [2] 7% | inhibition [3] 8% | outcome [5] | outcome [6] | outcome [7] | outcome [8]
active: growth inhibition [1] 101% | growth inhibition [4] 101%

CN(C)Cc1cccc(-c2ccc(NC(=O)c3ccc4c(=O)n(CC5CCCO5)cnc4c3)cc2)c1 (stereo not given)
inactive: growth inhibition [1] 14% | inhibition [2] 28% | inhibition [3] 0% | outcome [5] | outcome [6] | outcome [7] | outcome [8]
active: growth inhibition [4] 97%

CC(C)C1=NCc2ccc([N+](=O)[O-])cc2C(=O)N1
inactive: growth inhibition [1] -1% | inhibition [2] 6% | inhibition [3] 4% | outcome [5] | outcome [6] | outcome [7] | outcome [8]
active: growth inhibition [4] 98%

C=CCOc1ccccc1CNCC(O)c1cc(Br)cs1 (stereo not given)
inactive: inhibition [2] 25% | inhibition [3] -4% | outcome [5] | outcome [6] | outcome [7] | outcome [8]
active: growth inhibition [1] 72% | growth inhibition [4] 93%

O=C(Nc1ccccc1)OCCOc1ccc(CC2SC(=O)NC2=O)cc1 (stereo not given)
inactive: growth inhibition [1] -6% | inhibition [2] 1% | inhibition [3] -3% | outcome [5] | outcome [6] | outcome [7] | outcome [8]
active: growth inhibition [4] 100%

Cc1ccc(-c2nc3cc(NC(=O)c4ccc([N+](=O)[O-])o4)ccc3o2)cc1Cl
inactive: inhibition [2] 24% | inhibition [3] -3% | outcome [5] | outcome [6] | outcome [7] | outcome [8]
active: growth inhibition [1] 97% | growth inhibition [4] 102%

COc1ccc2nccc(N3CCN(CCNCc4ccc5c(n4)NC(=O)CO5)CC3)c2c1
inactive: growth inhibition [1] 5% | inhibition [2] 18% | inhibition [3] 5% | outcome [5] | outcome [6] | outcome [7] | outcome [8]
active: growth inhibition [4] 92%

CCOc1cc(NCCCNc2ncc([N+](=O)[O-])cc2C)nc2ccccc12
inactive: inhibition [2] 10% | inhibition [3] 2% | outcome [5] | outcome [6] | outcome [7] | outcome [8]
active: growth inhibition [1] 64% | growth inhibition [4] 84%

Cc1cc(N)c2cc(NC(=O)CCC(=O)Nc3ccc4nc(C)cc(N)c4c3)ccc2n1
active: growth inhibition [1] 77% | growth inhibition [4] 85%
inactive: inhibition [2] -2% | inhibition [3] 1% | outcome [5] | outcome [6] | outcome [7] | outcome [8]

O=C(Nc1ccc(F)cc1F)NC1CCN(c2ccnc3cc(Cl)ccc23)C1 (stereo not given)
active: growth inhibition [1] 82% | growth inhibition [4] 100%
inactive: inhibition [2] 25% | inhibition [3] 1% | outcome [5] | outcome [6] | outcome [7] | outcome [8]

CC(C)Sc1nc2c(c(=O)n1CCc1ccccc1)C1(CCCC1)Cc1ccccc1-2
active: growth inhibition [1] 88% | growth inhibition [4] 102%
inactive: inhibition [2] -3% | inhibition [3] -4% | outcome [5] | outcome [6] | outcome [7] | outcome [8]

O=C(/C=C/c1cccc(Cl)c1)Nc1ccc2nc(CN3CCCC3)ccc2c1
inactive: growth inhibition [1] 42% | inhibition [2] 47% | inhibition [3] 4% | outcome [5] | outcome [6] | outcome [7] | outcome [8]
active: growth inhibition [4] 99%

Cc1c(CNCCCNc2cc(=O)c3ccccc3[nH]2)sc(-c2ccco2)c1Br
inactive: growth inhibition [1] 39% | inhibition [2] -4% | inhibition [3] -1% | outcome [5] | outcome [6] | outcome [7] | outcome [8]
active: growth inhibition [4] 93%

Cc1cc(C(=O)CN2C(=O)NC3(CCCc4ccccc43)C2=O)c(C)n1Cc1ccco1 (stereo not given)
active: growth inhibition [4] 90%
inactive: growth inhibition [1] -5% | inhibition [2] 11% | inhibition [3] 4% | outcome [5] | outcome [6] | outcome [7] | outcome [8]

COc1ccc(Nc2c3ccc(Cl)cc3nc3ccc(OC)cc23)cc1
active: growth inhibition [1] 99% | growth inhibition [4] 94%
inactive: inhibition [2] 14% | inhibition [3] 3% | outcome [5] | outcome [6] | outcome [7] | outcome [8]

Cc1cc(NCCC(=O)Nc2ccccc2)nc(NCCc2cccnc2)n1
active: growth inhibition [4] 84%
inactive: growth inhibition [1] 4% | inhibition [2] -1% | inhibition [3] -2% | outcome [5] | outcome [6] | outcome [7] | outcome [8]

COc1ccc(NC(=O)Nc2ccc(-c3ccccc3)cc2)cc1Cn1nc(Cl)c(N2CCCNCC2)cc1=O
inactive: inhibition [2] 18% | inhibition [3] 0% | outcome [5] | outcome [6] | outcome [7] | outcome [8]
active: growth inhibition [1] 84% | growth inhibition [4] 102%

COc1ccc(-c2cc(C(=O)N[C@@H](Cc3ccccc3)C(=O)NCCN3CCCCC3)ccc2O)cc1
inactive: growth inhibition [1] -3% | inhibition [2] -3% | inhibition [3] 1% | outcome [5] | outcome [6] | outcome [7] | outcome [8]
active: growth inhibition [4] 96%

CCCCCCCN1CC[C@H](NC(=O)Nc2ccnc3ccc(OC)cc23)[C@H](CO)C1
active: growth inhibition [1] 69% | growth inhibition [4] 94%
inactive: inhibition [2] 23% | inhibition [3] -3% | outcome [5] | outcome [6] | outcome [7] | outcome [8]

CS(=O)(=O)c1ccc(-c2cnc(N)c(-c3cccc(CO)c3)c2)cc1
inactive: inhibition [2] -4% | inhibition [3] 0% | outcome [5] | outcome [6] | outcome [7] | outcome [8]
active: growth inhibition [1] 51% | growth inhibition [4] 98%

Cc1ccccc1NC(=O)C1CSCN1C(=O)OCc1ccccc1 (stereo not given)
active: growth inhibition [4] 91%
inactive: growth inhibition [1] -1% | inhibition [2] 8% | inhibition [3] -1% | outcome [5] | outcome [6] | outcome [7] | outcome [8]

Cc1ccccc1C1CCN(C2CCC(NC(=O)/C=C/c3cccc(C(F)(F)F)c3)CC2)CC1 (stereo not given)
inactive: inhibition [3] -4% | outcome [5] | outcome [6] | outcome [7] | outcome [8]
active: growth inhibition [1] 54% | inhibition [2] 96% | growth inhibition [4] 100%

Cc1nc(-c2nc(NCc3ccc4c(c3)OCO4)ncc2-c2ccsc2)sc1C
active: growth inhibition [1] 77% | growth inhibition [4] 97%
inactive: inhibition [2] 7% | inhibition [3] -6% | outcome [5] | outcome [6] | outcome [7] | outcome [8]

CCCCN(CCCC)CCCCCCNc1c2ccccc2nc2ccccc12
active: growth inhibition [1] 87% | growth inhibition [4] 95%
inactive: inhibition [2] 49% | inhibition [3] 7% | outcome [5] | outcome [6] | outcome [7] | outcome [8]

CN(C)CCCN1CCN(C(=O)c2cccc(-c3noc(C(F)(F)F)n3)c2)CC1
inactive: inhibition [2] -7% | inhibition [3] -4% | outcome [5] | outcome [6] | outcome [7] | outcome [8]
active: growth inhibition [1] 60% | growth inhibition [4] 92%

O=C(Cn1c(CCc2cccc(F)c2F)nc(=O)c2ccccc21)N(Cc1ccc(-c2ccc(C(F)(F)F)cc2)cc1)C1CCN(C2CCOCC2)CC1
active: growth inhibition [1] 76% | inhibition [2] 97% | growth inhibition [4] 101%
inactive: inhibition [3] -2% | outcome [5] | outcome [6] | outcome [7] | outcome [8]

O=C(NC1CCCCC1)N(Cc1ccc(-c2cccc(CNCc3ccc4c(c3)OCO4)c2)cc1)C1CCN(Cc2ccccc2)CC1
inactive: inhibition [2] 23% | inhibition [3] 4% | outcome [5] | outcome [6] | outcome [7] | outcome [8]
active: growth inhibition [1] 72% | growth inhibition [4] 101%

COc1ccc2nc3cc(Cl)ccc3c(NCCCCN)c2c1
inactive: inhibition [3] 7% | outcome [5] | outcome [6] | outcome [7] | outcome [8]
active: growth inhibition [1] 62% | inhibition [2] 52% | growth inhibition [4] 101%

c1cc(-c2ccc(CN3CCN(c4ccncc4)CC3)cc2)cc(-c2nc3ccccc3[nH]2)c1
active: growth inhibition [1] 100% | inhibition [2] 61% | growth inhibition [4] 101%
inactive: inhibition [3] -2% | outcome [5] | outcome [6] | outcome [7] | outcome [8]

CC(C)(C)c1ccc(NC(=O)N[C@@H]2CCN(c3ccnc4ccccc34)C2)cc1
active: growth inhibition [1] 96% | growth inhibition [4] 102%
inactive: inhibition [2] 23% | inhibition [3] 0% | outcome [5] | outcome [6] | outcome [7] | outcome [8]

CCN(CC)CCN(Cc1ccc(-c2ccc(C(F)(F)F)cc2)cc1)C(=O)Cn1c(SCc2ccc(F)cc2)nc(=O)c2sccc21
inactive: inhibition [3] -1% | outcome [5] | outcome [6] | outcome [7] | outcome [8]
active: growth inhibition [1] 65% | inhibition [2] 51% | growth inhibition [4] 101%

O=C(NCCc1ccccc1)N(Cc1cccc(-c2ccc(CNCc3ccc4c(c3)OCO4)cc2)c1)C1CCN(Cc2ccccc2)CC1
inactive: inhibition [2] 11% | inhibition [3] -2% | outcome [5] | outcome [6] | outcome [7] | outcome [8]
active: growth inhibition [1] 70% | growth inhibition [4] 94%

COc1ccc(Nc2nc(NCc3cccnc3)cc(-c3ccc(OC)cc3)n2)cc1
inactive: growth inhibition [1] 16% | inhibition [2] -2% | inhibition [3] 3% | outcome [5] | outcome [6] | outcome [7] | outcome [8]
active: growth inhibition [4] 89%

COc1ccc(OCCCCON2C(N)=NC(N)=NC2(C)C)cc1
active: growth inhibition [1] 95% | inhibition [2] 54% | growth inhibition [4] 92%
inactive: inhibition [3] 4% | outcome [5] | outcome [6] | outcome [7] | outcome [8]

COc1ccc(-c2cccc(NC(=O)c3ccc(Cl)cc3)c2)cc1CNC(C)C
inactive: growth inhibition [1] 44% | inhibition [3] -4% | outcome [5] | outcome [6] | outcome [7] | outcome [8]
active: inhibition [2] 53% | growth inhibition [4] 101%

O=C(NC(CCCN1CCC(c2ccccc2)CC1)c1ccc(Cl)c(Cl)c1)c1cc(C(F)(F)F)cc(C(F)(F)F)c1 (stereo not given)
inactive: inhibition [2] 33% | inhibition [3] 3% | outcome [5] | outcome [6] | outcome [7] | outcome [8]
active: growth inhibition [1] 87% | growth inhibition [4] 92%

COc1cccc(O)c1CN1CCC2(CCCN(Cc3ccc(F)cc3)C2)C1 (stereo not given)
inactive: inhibition [2] 21% | inhibition [3] 1% | outcome [5] | outcome [6] | outcome [7] | outcome [8]
active: growth inhibition [1] 72% | growth inhibition [4] 98%

Cc1cccc2[nH]c(-c3ccc(-c4ccc(NC(=O)C(C)CN(C)C)cc4)cc3)nc12 (stereo not given)
active: growth inhibition [1] 99% | growth inhibition [4] 99%
inactive: inhibition [2] 18% | inhibition [3] -6% | outcome [5] | outcome [6] | outcome [7] | outcome [8]

C=CCc1cccc(OC)c1OCCCON1C(N)=NC(N)=NC1(C)C
inactive: inhibition [3] -1% | outcome [5] | outcome [6] | outcome [7] | outcome [8]
active: growth inhibition [1] 95% | inhibition [2] 58% | growth inhibition [4] 94%
